Experimental data taken from PubChem BioAssay.
Inconclusive results are not listed. Activity calls are given as the source filed them. Unless noted, no cut-off is given here; in the data, nearly all actives have AC50 up to about 26 µM.

Columns and labels:
[1] = growth inhibition of DIPG glioma cells, dose response, cell-based, SU-DIPG-XVII, MIPE5.0, CellTiter-Glo, qHTS (AID 1347060); details: SU-DIPG-XVII viability, CellTiter-Glo ATP luminescence;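 for AC50: cells exposed to compound for 48 hours before viability readout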
[2] = growth inhibition of DIPG glioma cells, dose response, cell-based, SU-DIPG-XIII, MIPE4.0, CellTiter-Glo, qHTS (AID 1347061; cut-off not given, nearly all actives have AC50 up to about 37 µM;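 note: cells exposed to compound for 48 hours before readout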); details: SU-DIPG-XIII viability, CellTiter-Glo ATP luminescence
[3] = growth inhibition of DIPG glioma cells, dose response, cell-based, JHH-DIPG-1, MIPE4.0, CellTiter-Glo, qHTS (AID 1347062; cut-off not given, nearly all actives have AC50 up to about 27 µM;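 for AC50: cells exposed to compound for two days before readout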); details: JHH-DIPG-1 viability, CellTiter-Glo ATP luminescence
[4] = growth inhibition of DIPG glioma cells, dose response, cell-based, SU-DIPG-IV, MIPE4.0, CellTiter-Glo, qHTS (AID 1347063; cut-off not given, nearly all actives have AC50 up to about 30 µM;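 note: compound exposure lasted 48 hours before the viability readout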); details: SU-DIPG-IV viability, CellTiter-Glo ATP luminescence
[5] = growth inhibition of DIPG glioma cells, dose response, cell-based, SU-DIPG-XIII, MIPE5.0, CellTiter-Glo, qHTS (AID 1347064; cut-off not given, nearly all actives have AC50 up to about 23 µM;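 for AC50: cells exposed to compound for 48 hours before the viability read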); details: SU-DIPG-XIII viability, CellTiter-Glo ATP luminescence
[6] = viability loss in pontine glioma line – cell-based, SU-DIPG-XXV, MIPE5.0, CellTiter-Glo, qHTS, dose response (AID 1347065); details: CellTiter-Glo ATP luminescence;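 note: cells exposed to compound for 48 hours before ATP readout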
[7] = SU-DIPG-VI glioma cell viability, MIPE4.0 library, CellTiter-Glo luminescence, qHTS (AID 1347066; cut-off not given, nearly all actives have AC50 up to about 30 µM;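 note: cells exposed to compound for 48 hours before readout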); details: CellTiter-Glo ATP luminescence
[8] = JHH-DIPG-1 glioma cell viability, MIPE5.0 library, CellTiter-Glo luminescence, qHTS (AID 1347067); details: JHH-DIPG-1 glioma viability, CellTiter-Glo ATP luminescence;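 note: cells exposed to compound for 48 hours before readout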
[9] = SU-DIPG-XXV glioma cell viability, MIPE5.0 library, qHTS (AID 1347068; cut-off not given, nearly all actives have IC50 up to about 30 µM;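 for IC50: cells exposed to compound for 48 hours before viability readout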)
[10] = sensitizers of A549 cells to miR-34 induction, primary screen, imaging, A549 dox-inducible miR-34, nuclei and caspase counts (AID 1347080;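 active = compounds whose cell count with miR-34 switched on is under 0.7 times the count with it off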); details: A549 miR-34 inducible, Hoechst nuclei count, 48 h
[11] = modifiers of HSF1 nuclear foci, imaging, Selleck Cancer Library (AID 1347162; in the data active = plate-normalised HSF1 focus index below about 0.46); details: human cells, at 10 µM; SSMD: measured here: HSF1 foci SSMD mean; cell count: measured here: cell number; plate-normalised HSF1 focus index: stronger effect = lower value
[12] = survival rescue of mitochondrial mutant cells in low glucose, primary screen, MELAS cybrids, Rieske KO mouse fibroblasts, CellTiter-Glo (AID 1508586;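 active = mean z-score across replicates of 1.96 or higher in either the MELAS or the Rieske mutant cell line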;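 note: z relative to plate mean and SD of compound and empty wells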)
[13] = ovarian cancer cell viability with rucaparib, profiling panel, oncology-focused library, rucaparib conditional (AID 1508598;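 active = normalized viability below 100% at a tested concentration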); details: patient-derived ovarian cancer cells, CellTiter-Glo viability, 144 h, stronger effect = lower value
[14] = stronger effect = lower value, cell number ratio, induced over uninduced
[15] = measured here: relative caspase fold change +Dox/-Dox
[16] = measured here: total cells with miR-34 induction, stronger effect = lower value
[17] = measured here: total cells without miR-34 induction
[18] = MELAS cybrid survival, CellTiter-Glo 48 h, stronger effect = higher value
[19] = Rieske KO mouse fibroblast survival, CellTiter-Glo 72 h

SMILES: COc1cc(O)c2c(c1)C1OC1C[C@H](O)[C@H](O)C(=O)/C=C\C[C@H](C)OC2=O (stereo partly drawn)
- AC50 [1]: 661 nM (active)
- AC50 [2]: 662 nM (active)
- AC50 [3]: 5900 nM (active)
- AC50 [4]: 4180 nM (active)
- AC50 [5]: 661 nM (active)
- AC50 [6]: 934 nM (active)
- AC50 [7]: 13200 nM (active)
- AC50 [8]: 4170 nM (active)
- IC50 [9]: 18600 nM (active)

SMILES: OC[C@H]1O[C@@H](n2cnc3c2NC=NC[C@H]3O)C[C@@H]1O
- outcome [1]: inactive
- outcome [2]: inactive
- outcome [3]: inactive
- outcome [4]: inactive
- outcome [5]: inactive
- outcome [6]: inactive
- outcome [7]: inactive
- outcome [8]: inactive
- outcome [9]: inactive

SMILES: Cc1c(CN2CCN(C(=O)[C@H](C)O)CC2)sc2c(N3CCOCC3)nc(-c3cnc(N)nc3)nc12
- AC50 [1]: 590 nM (active)
- AC50 [2]: 1870 nM (active)
- AC50 [3]: 1870 nM (active)
- AC50 [4]: 41.8 nM (active)
- AC50 [5]: 590 nM (active)
- AC50 [6]: 209 nM (active)
- AC50 [7]: 935 nM (active)
- AC50 [8]: 372 nM (active)
- IC50 [9]: 934 nM (active)

SMILES: Nc1cc(C(F)(F)F)c(-c2cc(N3CCOCC3)nc(N3CCOCC3)n2)cn1
- AC50 [1]: 2950 nM (active)
- AC50 [2]: 6620 nM (active)
- AC50 [3]: 2090 nM (active)
- AC50 [4]: 332 nM (active)
- AC50 [5]: 2950 nM (active)
- AC50 [6]: 934 nM (active)
- AC50 [7]: 1480 nM (active)
- AC50 [8]: 1480 nM (active)
- IC50 [9]: 3720 nM (active)
- fold change [10, 14]: 0.829 (inactive)
- fold change [10, 15]: 1.1
- cell count [10, 16]: 1500
- cell count [10, 17]: 1810
- SSMD [11]: -2.85
- cell count [11]: 7440
- plate-normalised HSF1 focus index [11]: 0.897 (inactive)
- z-score [12, 18]: 2.94 (active)
- z-score [12, 19]: -2.21
- viability ([13]; at 0.000305 µM, OCI-C5x cells, with rucaparib 10 µM, 100% = cells with rucaparib alone): 103% (inactive)
- viability ([13]; at 0.000305 µM, OCI-C5x cells, without rucaparib): 125% (inactive)
- viability ([13]; at 0.000305 µM, OCI-P5x cells, with rucaparib 20 µM, 100% = cells with rucaparib alone): 104% (inactive)
- viability ([13]; at 0.000305 µM, OCI-P5x cells, without rucaparib): 106% (inactive)
- viability ([13]; at 0.00122 µM, OCI-C5x cells, with rucaparib 10 µM, 100% = cells with rucaparib alone): 103% (inactive)
- viability ([13]; at 0.00122 µM, OCI-C5x cells, without rucaparib): 120% (inactive)
- viability ([13]; at 0.00122 µM, OCI-P5x cells, with rucaparib 20 µM, 100% = cells with rucaparib alone): 98.2% (active)
- viability ([13]; at 0.00122 µM, OCI-P5x cells, without rucaparib): 114% (inactive)
- viability ([13]; at 0.00488 µM, OCI-C5x cells, with rucaparib 10 µM, 100% = cells with rucaparib alone): 112% (inactive)
- viability ([13]; at 0.00488 µM, OCI-C5x cells, without rucaparib): 141% (inactive)
- viability ([13]; at 0.00488 µM, OCI-P5x cells, with rucaparib 20 µM, 100% = cells with rucaparib alone): 103% (inactive)
- viability ([13]; at 0.00488 µM, OCI-P5x cells, without rucaparib): 107% (inactive)
- viability ([13]; at 0.0195 µM, OCI-C5x cells, with rucaparib 10 µM, 100% = cells with rucaparib alone): 104% (inactive)
- viability ([13]; at 0.0195 µM, OCI-C5x cells, without rucaparib): 117% (inactive)
- viability ([13]; at 0.0195 µM, OCI-P5x cells, with rucaparib 20 µM, 100% = cells with rucaparib alone): 100% (inactive)
- viability ([13]; at 0.0195 µM, OCI-P5x cells, without rucaparib): 110% (inactive)
- viability ([13]; at 0.0781 µM, OCI-C5x cells, with rucaparib 10 µM, 100% = cells with rucaparib alone): 120% (inactive)
- viability ([13]; at 0.0781 µM, OCI-C5x cells, without rucaparib): 121% (inactive)
- viability ([13]; at 0.0781 µM, OCI-P5x cells, with rucaparib 20 µM, 100% = cells with rucaparib alone): 104% (inactive)
- viability ([13]; at 0.0781 µM, OCI-P5x cells, without rucaparib): 102% (inactive)
- viability ([13]; at 0.313 µM, OCI-C5x cells, with rucaparib 10 µM, 100% = cells with rucaparib alone): 93.6% (active)
- viability ([13]; at 0.313 µM, OCI-C5x cells, without rucaparib): 124% (inactive)
- viability ([13]; at 0.313 µM, OCI-P5x cells, with rucaparib 20 µM, 100% = cells with rucaparib alone): 87.5% (active)
- viability ([13]; at 0.313 µM, OCI-P5x cells, without rucaparib): 92.9% (active)
- viability ([13]; at 1.25 µM, OCI-C5x cells, with rucaparib 10 µM, 100% = cells with rucaparib alone): 71.8% (active)
- viability ([13]; at 1.25 µM, OCI-C5x cells, without rucaparib): 80.8% (active)
- viability ([13]; at 1.25 µM, OCI-P5x cells, with rucaparib 20 µM, 100% = cells with rucaparib alone): 69.7% (active)
- viability ([13]; at 1.25 µM, OCI-P5x cells, without rucaparib): 51.3% (active)
- viability ([13]; at 5 µM, OCI-C5x cells, with rucaparib 10 µM, 100% = cells with rucaparib alone): 31.4% (active)
- viability ([13]; at 5 µM, OCI-C5x cells, without rucaparib): 25.1% (active)
- viability ([13]; at 5 µM, OCI-P5x cells, with rucaparib 20 µM, 100% = cells with rucaparib alone): 26.6% (active)
- viability ([13]; at 5 µM, OCI-P5x cells, without rucaparib): 12.2% (active)

SMILES: Clc1cccc(-n2nnnc2NCc2ccccc2Oc2ccccn2)c1Cl
- outcome [1]: inactive
- outcome [2]: inactive
- outcome [3]: inactive
- outcome [4]: inactive
- outcome [5]: inactive
- outcome [6]: inactive
- outcome [7]: inactive
- outcome [8]: inactive
- outcome [9]: inactive

SMILES: O=C1NC(O)CCN1[C@@H]1O[C@H](CO)[C@@H](O)[C@H]1O (stereo partly drawn)
- outcome [1]: inactive
- outcome [2]: inactive
- outcome [3]: inactive
- outcome [4]: inactive
- outcome [5]: inactive
- outcome [6]: inactive
- outcome [7]: inactive
- outcome [8]: inactive
- outcome [9]: inactive

SMILES: CC(C)[C@H](O)C(=O)N[C@@H](C)C(=O)N[C@@H]1C(=O)N(C)CCc2ccccc21
- outcome [1]: inactive
- outcome [2]: inactive
- outcome [3]: inactive
- outcome [4]: inactive
- outcome [5]: inactive
- outcome [6]: inactive
- outcome [7]: inactive
- outcome [8]: inactive
- outcome [9]: inactive

SMILES: O=C(NCCS(=O)(=O)c1ccc(C(F)(F)F)cn1)c1ccc(Cl)cc1
- outcome [1]: inactive
- outcome [2]: inactive
- outcome [3]: inactive
- outcome [4]: inactive
- outcome [5]: inactive
- outcome [6]: inactive
- outcome [7]: inactive
- outcome [8]: inactive
- outcome [9]: inactive
- fold change [10, 14]: 0.87 (inactive)
- fold change [10, 15]: 0.351
- cell count [10, 16]: 7940
- cell count [10, 17]: 9120
- SSMD [11]: 3.34
- cell count [11]: 7080
- plate-normalised HSF1 focus index [11]: 1.2 (inactive)
- z-score [12, 18]: -0.369 (inactive)
- z-score [12, 19]: 0.00298

SMILES: COc1cc(=C2C=c3ccccc3=N2)[nH]/c1=C/c1[nH]c(C)cc1C
- AC50 [1]: 6610 nM (active)
- AC50 [2]: 14800 nM (active)
- AC50 [3]: 4690 nM (active)
- AC50 [4]: 5900 nM (active)
- AC50 [5]: 3320 nM (active)
- AC50 [6]: 2090 nM (active)
- AC50 [7]: 2640 nM (active)
- AC50 [8]: 5900 nM (active)
- IC50 [9]: 16600 nM (active)

SMILES: CC1=C(CO)C(=O)O[C@@H]([C@@H](C)[C@H]2CC[C@H]3[C@@H]4C[C@H]5O[C@]56[C@@H](O)C=CC(=O)[C@]6(C)[C@H]4CC[C@]23C)C1
- AC50 [1]: 1480 nM (active)
- AC50 [2]: 1870 nM (active)
- AC50 [3]: 1180 nM (active)
- AC50 [4]: 332 nM (active)
- AC50 [5]: 1050 nM (active)
- AC50 [6]: 1480 nM (active)
- AC50 [7]: 743 nM (active)
- AC50 [8]: 1320 nM (active)
- IC50 [9]: 2350 nM (active)

SMILES: CCOC(=O)/C=C/[C@H](C[C@@H]1CCNC1=O)NC(=O)[C@@H](CC(=O)[C@@H](NC(=O)c1cc(C)on1)C(C)C)Cc1ccc(F)cc1
- outcome [1]: inactive
- outcome [2]: inactive
- outcome [3]: inactive
- outcome [4]: inactive
- outcome [5]: inactive
- outcome [6]: inactive
- outcome [7]: inactive
- outcome [8]: inactive
- outcome [9]: inactive

SMILES: O=c1c(-c2ccc(O)cc2)coc2cc(O[C@@H]3O[C@H](CO)[C@@H](O)[C@H](O)[C@H]3O)ccc12
- outcome [1]: inactive
- outcome [2]: inactive
- outcome [3]: inactive
- outcome [4]: inactive
- outcome [5]: inactive
- outcome [6]: inactive
- outcome [7]: inactive
- outcome [8]: inactive
- outcome [9]: inactive
